Of roughly 7,900 targets only a part is listed; those with a hit were picked by preference. About 0.6% of all pairs of compound and target were hits. Values without a mark were called inactive.
Compound: CNC(=O)C1=CC=CC=C1NC2=NC(=NC=C2Cl)NC3=C(C=C(C=C3)N4CCOCC4)OC
Assay: log2 fold change, soluble protein after heating vs DMSO (PISA); higher = thermal stabilisation; K562 cells, 10 uM, 30 min; active = over 0.2 and 3.5 SD of the protein, either way, in both replicates (recomputed)
Summary of the method: (§1)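 K562 cells at 2×10^6 cells/mL were treated for 30 min with 10 μM compound, and aliquots were heated for 3 min over 48°C-58°C before pooling. Extraction used PBS with 0.5% NP-40 at 4°C, and soluble protein was the supernatant after 21,000xg for 90 min, measured by TMTpro 16plex LC-MS/MS with channel sums equalised. Thermal stability values, relative to control samples and from duplicates, are log2 fold changes.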

Chain of UniProt P23497 (P23497 whole entry, looked up): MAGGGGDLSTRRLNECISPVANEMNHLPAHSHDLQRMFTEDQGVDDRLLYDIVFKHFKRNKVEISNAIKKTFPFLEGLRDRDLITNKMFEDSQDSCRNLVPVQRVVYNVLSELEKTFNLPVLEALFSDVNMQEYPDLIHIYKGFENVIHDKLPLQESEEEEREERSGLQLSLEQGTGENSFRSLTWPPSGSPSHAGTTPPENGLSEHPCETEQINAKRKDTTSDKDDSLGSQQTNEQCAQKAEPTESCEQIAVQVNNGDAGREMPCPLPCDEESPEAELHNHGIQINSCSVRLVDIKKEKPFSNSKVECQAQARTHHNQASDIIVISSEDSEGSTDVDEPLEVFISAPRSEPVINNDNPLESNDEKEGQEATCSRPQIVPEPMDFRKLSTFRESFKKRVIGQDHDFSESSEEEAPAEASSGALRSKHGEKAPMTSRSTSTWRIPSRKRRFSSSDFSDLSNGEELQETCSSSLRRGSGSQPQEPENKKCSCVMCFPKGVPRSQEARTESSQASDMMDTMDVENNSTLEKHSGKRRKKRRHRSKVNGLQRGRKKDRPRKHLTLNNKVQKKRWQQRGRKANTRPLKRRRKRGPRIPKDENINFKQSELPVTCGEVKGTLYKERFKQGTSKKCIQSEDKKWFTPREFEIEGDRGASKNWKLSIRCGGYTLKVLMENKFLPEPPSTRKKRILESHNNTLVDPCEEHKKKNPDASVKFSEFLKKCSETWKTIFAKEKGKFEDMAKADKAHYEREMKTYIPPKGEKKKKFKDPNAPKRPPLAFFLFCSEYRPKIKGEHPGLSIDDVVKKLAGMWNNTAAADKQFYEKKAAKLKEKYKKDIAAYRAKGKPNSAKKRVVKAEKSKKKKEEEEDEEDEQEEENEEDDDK
Chain of UniProt Q92609 (Q92609 whole entry, looked up): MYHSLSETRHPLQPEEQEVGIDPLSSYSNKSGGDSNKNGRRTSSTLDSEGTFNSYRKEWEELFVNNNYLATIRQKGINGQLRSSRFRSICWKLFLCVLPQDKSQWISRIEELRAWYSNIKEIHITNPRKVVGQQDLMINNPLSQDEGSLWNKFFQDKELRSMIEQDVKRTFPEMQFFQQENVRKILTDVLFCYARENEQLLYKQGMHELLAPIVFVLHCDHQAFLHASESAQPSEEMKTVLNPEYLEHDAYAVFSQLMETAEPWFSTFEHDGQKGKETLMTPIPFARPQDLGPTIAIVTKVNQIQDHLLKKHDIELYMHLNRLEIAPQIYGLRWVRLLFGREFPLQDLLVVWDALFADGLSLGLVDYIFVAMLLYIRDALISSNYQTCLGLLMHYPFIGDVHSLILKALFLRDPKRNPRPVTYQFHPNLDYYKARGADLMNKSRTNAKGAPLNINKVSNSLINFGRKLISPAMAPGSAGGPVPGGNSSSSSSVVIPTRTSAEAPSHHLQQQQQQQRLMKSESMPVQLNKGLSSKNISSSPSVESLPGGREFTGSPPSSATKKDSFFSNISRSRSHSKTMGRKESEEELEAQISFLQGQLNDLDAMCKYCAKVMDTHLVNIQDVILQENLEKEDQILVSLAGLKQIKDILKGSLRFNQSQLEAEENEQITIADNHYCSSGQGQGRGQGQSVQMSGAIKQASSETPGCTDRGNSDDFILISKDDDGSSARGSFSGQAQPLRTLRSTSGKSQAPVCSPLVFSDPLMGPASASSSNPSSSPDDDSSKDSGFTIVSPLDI
Chain of UniProt Q9UDY2 (Q9UDY2 whole entry, looked up): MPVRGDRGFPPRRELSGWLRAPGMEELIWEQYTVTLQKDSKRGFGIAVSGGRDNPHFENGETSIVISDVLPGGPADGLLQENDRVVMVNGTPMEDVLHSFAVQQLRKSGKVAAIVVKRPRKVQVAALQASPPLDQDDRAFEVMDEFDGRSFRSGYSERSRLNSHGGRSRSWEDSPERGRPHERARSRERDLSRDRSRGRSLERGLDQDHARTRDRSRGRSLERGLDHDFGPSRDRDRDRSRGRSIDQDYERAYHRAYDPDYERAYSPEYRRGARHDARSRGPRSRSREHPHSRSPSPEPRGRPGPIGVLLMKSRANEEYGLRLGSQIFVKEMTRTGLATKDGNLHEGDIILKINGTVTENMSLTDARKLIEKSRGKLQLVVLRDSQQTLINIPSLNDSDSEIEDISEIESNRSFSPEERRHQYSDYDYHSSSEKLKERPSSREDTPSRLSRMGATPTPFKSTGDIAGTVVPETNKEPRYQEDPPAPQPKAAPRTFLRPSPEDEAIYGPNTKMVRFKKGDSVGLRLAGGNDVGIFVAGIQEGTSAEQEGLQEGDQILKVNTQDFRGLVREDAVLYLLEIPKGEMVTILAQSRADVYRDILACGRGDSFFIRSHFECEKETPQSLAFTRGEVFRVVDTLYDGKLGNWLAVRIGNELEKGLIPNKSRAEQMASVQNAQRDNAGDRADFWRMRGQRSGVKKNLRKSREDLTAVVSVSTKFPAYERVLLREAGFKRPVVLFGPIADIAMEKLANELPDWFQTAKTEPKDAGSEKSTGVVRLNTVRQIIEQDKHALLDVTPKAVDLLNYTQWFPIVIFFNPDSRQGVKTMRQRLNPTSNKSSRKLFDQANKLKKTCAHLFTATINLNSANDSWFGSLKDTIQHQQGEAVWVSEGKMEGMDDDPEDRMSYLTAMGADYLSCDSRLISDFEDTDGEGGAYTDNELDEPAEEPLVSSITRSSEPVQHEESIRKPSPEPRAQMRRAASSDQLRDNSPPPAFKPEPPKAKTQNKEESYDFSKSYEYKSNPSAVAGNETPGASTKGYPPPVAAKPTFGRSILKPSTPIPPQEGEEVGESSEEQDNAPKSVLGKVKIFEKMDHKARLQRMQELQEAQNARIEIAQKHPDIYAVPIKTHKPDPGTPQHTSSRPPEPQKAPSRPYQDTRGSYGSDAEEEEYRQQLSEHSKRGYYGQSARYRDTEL
Chain of UniProt Q658P3 (Q658P3 whole entry, looked up): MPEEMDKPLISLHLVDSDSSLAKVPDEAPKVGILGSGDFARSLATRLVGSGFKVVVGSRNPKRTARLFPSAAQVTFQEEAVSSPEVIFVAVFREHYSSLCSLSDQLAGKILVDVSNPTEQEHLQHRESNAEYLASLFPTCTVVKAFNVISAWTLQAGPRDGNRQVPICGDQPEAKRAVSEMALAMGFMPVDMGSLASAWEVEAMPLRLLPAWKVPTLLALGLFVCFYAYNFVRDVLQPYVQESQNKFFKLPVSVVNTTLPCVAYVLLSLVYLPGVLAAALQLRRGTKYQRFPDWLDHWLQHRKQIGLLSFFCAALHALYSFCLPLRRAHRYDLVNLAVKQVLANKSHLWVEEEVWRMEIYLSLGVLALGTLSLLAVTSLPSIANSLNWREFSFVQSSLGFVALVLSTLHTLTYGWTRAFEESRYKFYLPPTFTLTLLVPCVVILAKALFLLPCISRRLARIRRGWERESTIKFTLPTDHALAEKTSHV
Chain of UniProt Q9NZD8 (Q9NZD8 whole entry, looked up): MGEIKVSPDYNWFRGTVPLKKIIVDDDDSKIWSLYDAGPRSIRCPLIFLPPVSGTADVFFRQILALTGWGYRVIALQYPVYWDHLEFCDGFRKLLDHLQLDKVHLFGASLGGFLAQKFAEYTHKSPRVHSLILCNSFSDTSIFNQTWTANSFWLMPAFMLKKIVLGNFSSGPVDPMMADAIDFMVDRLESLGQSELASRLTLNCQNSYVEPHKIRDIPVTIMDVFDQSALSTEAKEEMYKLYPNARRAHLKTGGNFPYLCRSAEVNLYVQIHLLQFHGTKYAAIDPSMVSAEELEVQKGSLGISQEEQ
Chain of UniProt Q96CQ1 (Q96CQ1 whole entry, looked up): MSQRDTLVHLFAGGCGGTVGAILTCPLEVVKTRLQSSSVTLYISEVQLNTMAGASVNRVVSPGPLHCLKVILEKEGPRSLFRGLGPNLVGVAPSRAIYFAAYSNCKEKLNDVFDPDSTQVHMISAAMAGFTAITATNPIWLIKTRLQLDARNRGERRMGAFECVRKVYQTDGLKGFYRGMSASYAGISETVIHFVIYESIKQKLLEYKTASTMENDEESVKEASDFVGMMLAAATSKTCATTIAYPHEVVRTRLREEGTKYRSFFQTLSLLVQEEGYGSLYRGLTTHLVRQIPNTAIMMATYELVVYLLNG
Chain of UniProt O00506 (O00506 whole entry, looked up): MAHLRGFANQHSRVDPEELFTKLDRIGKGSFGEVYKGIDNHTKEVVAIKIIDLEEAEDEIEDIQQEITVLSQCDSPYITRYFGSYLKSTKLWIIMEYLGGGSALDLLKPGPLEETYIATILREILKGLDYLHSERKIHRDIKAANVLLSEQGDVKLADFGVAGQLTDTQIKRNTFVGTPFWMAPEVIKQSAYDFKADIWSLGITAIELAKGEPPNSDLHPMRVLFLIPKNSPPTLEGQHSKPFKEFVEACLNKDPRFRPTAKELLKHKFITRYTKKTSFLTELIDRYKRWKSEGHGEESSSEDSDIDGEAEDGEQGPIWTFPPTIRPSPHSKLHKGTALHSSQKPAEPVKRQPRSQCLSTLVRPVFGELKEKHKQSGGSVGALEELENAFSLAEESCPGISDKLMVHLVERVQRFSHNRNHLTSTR
Chain of UniProt P63165 (P63165 whole entry, looked up): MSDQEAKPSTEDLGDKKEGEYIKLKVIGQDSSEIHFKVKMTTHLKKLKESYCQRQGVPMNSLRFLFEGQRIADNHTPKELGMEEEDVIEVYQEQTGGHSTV
Chain of UniProt Q9UNH7 (Q9UNH7 whole entry, looked up): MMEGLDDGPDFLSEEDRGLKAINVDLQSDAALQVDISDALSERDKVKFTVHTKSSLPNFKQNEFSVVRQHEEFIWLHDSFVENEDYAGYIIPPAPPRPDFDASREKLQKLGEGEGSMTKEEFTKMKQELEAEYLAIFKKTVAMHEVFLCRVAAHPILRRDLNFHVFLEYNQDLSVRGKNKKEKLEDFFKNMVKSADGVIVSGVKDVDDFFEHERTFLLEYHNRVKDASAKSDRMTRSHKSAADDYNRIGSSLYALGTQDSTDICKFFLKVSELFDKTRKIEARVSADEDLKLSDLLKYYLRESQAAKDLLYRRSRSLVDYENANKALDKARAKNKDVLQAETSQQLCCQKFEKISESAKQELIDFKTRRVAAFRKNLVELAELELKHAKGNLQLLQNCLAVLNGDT

| Target | log2 fold change |
| --- | --- |
| TERF2IP (UniProt Q9NYB0) | 0.008 |
| TGFBR1 isoform 2 (UniProt P36897) | -0.045 |
| SLC25A39 (UniProt Q9BZJ4) | -0.118 |
| SLC27A2 (UniProt O14975) | 0.144 |
| STAT5B (UniProt P51692) | -0.053 |
| TBC1D15 isoform 3 (UniProt Q8TC07) | -0.014 |
| TELO2 (UniProt Q9Y4R8) | 0.03 |
| SQSTM1 (UniProt Q13501) | -0.024 |
| TBC1D5 isoform 2 (UniProt Q92609) | -0.013 |
| SRI (UniProt P30626) | 0.034 |
| STAT3 (UniProt P40763) | 0.029 |
| SRPRA (UniProt P08240) | 0.033 |
| TAOK1 (UniProt Q7L7X3) | -0.002 |
| STK26 (UniProt Q9P289) | -0.057 |
| STK4 (UniProt Q13043) | 0.01 |
| STXBP2 isoform 3 (UniProt Q15833) | -0.091 |
| SRPRB (UniProt Q9Y5M8) | 0.087 |
| TIMM29 (UniProt Q9BSF4) | -0.03 |
| SPG11 (UniProt Q96JI7) | -0.156 |

| Target | log2 fold change |
| --- | --- |
| SLC25A36 (UniProt Q96CQ1) | 0.013 |
| SLC25A42 (UniProt Q86VD7) | 0.005 |
| TAMM41 isoform 3 (UniProt Q96BW9) | -0.037 |
| SRSF4 (UniProt Q08170) | -0.283 |
| SNRNP27 (UniProt Q8WVK2) | -0.036 |
| TJP2 isoform 7 (UniProt Q9UDY2) | -0.06 |
| STEAP3 isoform 2 (UniProt Q658P3) | -0.025 |
| SP100 isoform 4 (UniProt P23497) | 0.018 |
| SPG21 (UniProt Q9NZD8) | -0.015 |
| TIMM44 (UniProt O43615) | -0.012 |
| TBC1D23 (UniProt Q9NUY8) | -0.027 |
| SPAG9 (UniProt O60271) | 0.02 |
| SNRPB2 (UniProt P08579) | 0.02 |
| SNX6 (UniProt Q9UNH7) | -0.125 |
| STK25 (UniProt O00506) | -0.078 |
| TJP1 (UniProt Q07157) | -0.099 |
| STK11IP (UniProt Q8N1F8) | 0.097 |
| SUMO1 (UniProt P63165) | 0.022 |
| TM9SF2 (UniProt Q99805) | 0.005 |

Compound: CNC(=O)c1ccc(Nc2ncc(C(F)(F)F)c(NCc3nccnc3N(C)S(C)(=O)=O)n2)cc1 [defactinib]
Assay: as above
Summary of the method: as §1

| Target | log2 fold change |
| --- | --- |
| TERF2IP (UniProt Q9NYB0) | -0.195 |
| TGFBR1 isoform 2 (UniProt P36897) | 0.039 |
| SLC25A39 (UniProt Q9BZJ4) | -0.044 |
| SLC27A2 (UniProt O14975) | -0.006 |
| STAT5B (UniProt P51692) | -0.33 |
| TBC1D15 isoform 3 (UniProt Q8TC07) | -0.09 |
| TELO2 (UniProt Q9Y4R8) | -0.019 |
| SQSTM1 (UniProt Q13501) | -0.074 |
| TBC1D5 isoform 2 (UniProt Q92609) | -0.088 |
| SRI (UniProt P30626) | -0.108 |
| STAT3 (UniProt P40763) | -0.124 |
| SRPRA (UniProt P08240) | 0.022 |
| TAOK1 (UniProt Q7L7X3) | -0.142 |
| STK26 (UniProt Q9P289) | 0.067 |
| STK4 (UniProt Q13043) | -0.002 |
| STXBP2 isoform 3 (UniProt Q15833) | -0.133 |
| SRPRB (UniProt Q9Y5M8) | 0.026 |
| TIMM29 (UniProt Q9BSF4) | 0.1 |
| SPG11 (UniProt Q96JI7) | 0.151 |

| Target | log2 fold change |
| --- | --- |
| SLC25A36 (UniProt Q96CQ1) | 0.011 |
| SLC25A42 (UniProt Q86VD7) | 0.101 |
| TAMM41 isoform 3 (UniProt Q96BW9) | 0.015 |
| SRSF4 (UniProt Q08170) | 0.045 |
| SNRNP27 (UniProt Q8WVK2) | 0.015 |
| TJP2 isoform 7 (UniProt Q9UDY2) | -0.211 |
| STEAP3 isoform 2 (UniProt Q658P3) | -0.067 |
| SP100 isoform 4 (UniProt P23497) | -0.087 |
| SPG21 (UniProt Q9NZD8) | -0.134 |
| TIMM44 (UniProt O43615) | -0.035 |
| TBC1D23 (UniProt Q9NUY8) | -0.109 |
| SPAG9 (UniProt O60271) | -0.044 |
| SNRPB2 (UniProt P08579) | 0.193 |
| SNX6 (UniProt Q9UNH7) | -0.054 |
| STK25 (UniProt O00506) | -0.041 |
| TJP1 (UniProt Q07157) | -0.16 |
| STK11IP (UniProt Q8N1F8) | -0.074 |
| SUMO1 (UniProt P63165) | -0.067 |
| TM9SF2 (UniProt Q99805) | 0.006 |

Reference: the supplement of paper PMC10849652
